The sample as a whole holds a higher share of hits than the screen did. The hit rate among all sequences tested is not known here. A number with no mark means an inactive call.
test system: T1, Caupolican (Caup) homeodomain DNA-binding domain; experiment: PBM E-score (8-mer, recovered from the published 9-mer minima) (E-score (dimensionless, -0.5 to 0.5)); Drosophila protein; higher = stronger relative binding preference, active = 0.31 or more
T1 sequence: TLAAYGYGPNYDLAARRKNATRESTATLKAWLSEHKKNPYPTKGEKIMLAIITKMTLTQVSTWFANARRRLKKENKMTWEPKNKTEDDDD
Description: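 Protein binding microarray (PBM): in vitro transcribed/translated Caupolican (Caup) homeodomain DNA-binding domain (residues 214-303) applied at 100 nM to a universal 8-mer PBM array (Agilent AMADID 015681). The 8-mer enrichment score (E-score, range -0.5 to 0.5) was computed, and each 9-mer score is the minimum E-score of its two constituent 8-mers. The E-score is the same for a 9-mer and its reverse complement; 0.31 is the stated binding threshold.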

Sequence	PBM E-score
CATGAACG	0.0839
ATATGTCA	0.305
AATGTTTA	0.213
AACATGGT	0.37 (active)
CCAGTACA	0.3
CACATAAA	0.121
ACATATAC	0.291
CTTGTACC	0.389 (active)
CGGGAACA	0.176
CATCCCAC	-0.133
AGAACACA	≥ 0.317 (active)
AACATGAG	0.351 (active)
CGAATTGC	-0.0371
CCATGAAA	0.00449
CACCAGGC	-0.132
CGTACAGA	0.142
TCTTGCAA	0.0461
CAATGTAA	0.312 (active)
GATAAGGA	0.0879
ATGTCATC	0.306
AAACACGA	≥ 0.351 (active)
AACCAGGA	0.0369
CGTGTACC	0.35 (active)
CGTCTGCC	-0.188
CGCGTATA	-0.0122
ACAAACAA	0.317 (active)

Sequence	PBM E-score
CACCCTAG	-0.0221
ATACATTC	≥ 0.314 (active)
ACCTTGTC	0.306
AACTACAC	0.355 (active)
CTATCAGA	-0.0505
ATAACATC	0.318 (active)
ATGTGTTG	0.34 (active)
ATAGGGTG	-0.0464
GAGTTACA	0.215
CACACTGC	-0.0174
ATGTCGTG	0.316 (active)
AAGCACTG	0.0317
AACAACAG	0.243
ACTTGTAT	0.391 (active)
ACTTGCAT	0.137
AATACAAA	0.284
AACAAGCT	0.312 (active)
ACCTTAAA	-0.0366
ATATGTCC	0.261
CACTCTAC	0.101
GGACATAC	0.179
GTACAAGA	0.418 (active)
CATGTCTA	0.359 (active)
CATTTGCG	0.00242
GACGTGAA	-0.0186
ACAAGTAC	0.35 (active)

Sequence	PBM E-score
CTGTAAAC	0.18
GCCGTCCC	-0.25
GACAAGTC	0.236
CTATGTTC	0.31
AAGTATCG	0.134
ACTTGTCG	0.266
AACTTGTG	0.147
TGTTAACA	0.371 (active)
ATTGTACG	0.203
ATGTATGA	0.352 (active)
ATGTTTCC	0.236
CGTACAAA	0.18
AGACATAC	0.222
TATATATA	0.216
ACATGCCA	0.336 (active)
CCGGTAAC	-0.0103
CTATGTCA	0.307
CATGTACA	0.469 (active)
AGTGTAAG	0.215
CGTGTCAA	0.282
AGATCCCT	-0.128
ACCAGTGC	-0.019
CTGAGCGC	-0.211
GAAAAAGA	-0.0311
CGGGAGCA	-0.149
GACTTGGA	-0.0172

Sequence	PBM E-score
CAGCTAGG	-0.046
CACACGGG	-0.0095
ACAAACCG	0.0217
AAGTACAG	0.204
CGACCGGC	-0.141
CATACACG	0.325 (active)
CCTTTGTA	0.138
ACACGGTG	0.307
GGAACATA	0.271
GCATGTCC	0.31 (active)
CGGAGTAG	-0.0319
GGGCTTAC	-0.119
GGGAGTAA	0.0271
AACTAACT	-0.00416
AACATTGA	0.243
TATAGAAA	0.118
AAAGTTGT	0.17
GCTATGTA	0.271
CCATGTGC	-0.0035
AAGTCAGG	-0.109
GGTGGTTA	0.0166
ACATCAAT	0.316 (active)
CTGTTCAC	0.147
ACCCGTAT	0.0244
ATATGTAC	0.387 (active)
AGACTGCG	-0.129

Sequence	PBM E-score
CATGTCCG	0.303
AACATGAC	0.42 (active)
CATACCGC	-0.0667
AACTGGCC	-0.147
GCTACAAC	0.169
CAACTCAC	0.0566
ATCATGGG	-0.0312
TCGTGAAA	0.00205
CACTCTGA	0.0251
GCGCCGAC	-0.199
CGCGTAGC	-0.153
CGAGAAGC	-0.0725
CACATCTC	-0.00827
CCAACAAC	0.178
CAGTTTCG	-0.0432
CTTGTTAC	0.365 (active)
AGCGACCA	-0.01
CTGTCGAC	0.0515
CACCCGAA	-0.0428
AACACGTG	≥ 0.351 (active)
ACGACTTC	0.0231
CCGAGTAG	-0.0123
AAACATCG	0.217
AACAAGGT	0.293
AGTTCTAT	0.0299
CAACAACC	0.238

Sequence	PBM E-score
ATGTCGAA	0.291
GCCTATCA	-0.108
CTACTCTC	-0.105
AATGACAG	0.219
CTCCCGAA	-0.138
AATAGCCT	-0.0311
CGTACATA	0.336 (active)
CATGTTCG	0.399 (active)
CATATCAG	0.0708
ACGTGTGA	0.155
ACAAATGA	0.154
TGACATCA	≥ 0.333 (active)
AACTACAT	0.408 (active)
TAGTACAA	0.38 (active)
GAACACAC	0.217
GACACGTC	0.225
CTGTTAGA	0.105
AGTAAACA	0.235
ACGTAATC	0.155
AGTACCAG	0.0977
GCGTAACA	0.221
CGCGCTAG	-0.142
GACTCAAC	0.0307
CTATATTA	0.168
ACGCATAT	0.103
CACGTACA	0.261

Sequence	PBM E-score
ACATCAAA	0.26
ATGTACAG	0.343 (active)
AATGCACT	0.108
CATACTGC	-0.0312
ACCCCTCG	-0.218
AGTGTTAA	0.165
CTATGTAA	0.338 (active)
ATCATGCG	0.0113
AGCCGAAT	-0.0412
ATTGTATC	0.215
ATGTTTGA	0.327 (active)
CCGGACGG	-0.297
AGCCCACT	-0.166
CACATCGA	0.0459
GTCTGTTA	0.161
TAACACAA	0.319 (active)
ATCTTCGG	0.00377
CATGTCTC	0.314 (active)
CAAGTACC	0.159
ACCATGAA	0.0242
ACCCGCGT	-0.0456
CCAACAAG	0.196
ATGTACCG	0.287
GCTGTCAA	0.057
AATGGCTC	-0.0437
AGGTTAAT	0.0346

Sequence	PBM E-score
CACGACCA	0.098
ATGGTACG	0.0989
AGTAAGAC	0.0795
AAACTACC	0.168
CGCAGCCG	-0.267
CACGGGAA	-0.0415
AGTTGTCA	0.315 (active)
CCGCTTTA	-0.0283
CAAGCTGG	-0.105
GACTAGGC	-0.0927
AAGTGAGA	-0.0758
GCACACAC	0.0659
ACCATGCC	-0.0174
AATGAACA	0.317 (active)
TCCGCAAA	-0.0879
CACAGTAA	0.122
GCAAGACA	0.0548
ACATCAAC	0.235
CGTCATAA	0.081
CGCGAACG	-0.0783
ATGGTATG	0.132
ACTGTTCA	0.0851
ACAATCCG	0.117
AAGTACGA	0.113
CACTCTTC	0.0141
AAAGTCAC	0.0854

Sequence	PBM E-score
ATATGTTA	0.338 (active)
AAAGGTTG	-0.00255
ATGTTAAG	0.283
GTTGTAAA	0.279
ACTCGCAC	-0.119
CACCCACG	-0.151
AAGGACTA	0.0433
AATAACAG	0.241
AAACGTTG	-0.0301
GTTTAGAA	0.121
CATGTCCA	0.384 (active)
CTGTATCC	0.2
CCATATTC	0.011
AAAGTTGG	0.0235
GTTTCAAA	0.0987
ATAGACAC	0.259
ACATCACA	0.334 (active)
AACATCTT	0.246
GAATGACA	0.259
ATGAACAA	0.286

Source: the supplement of paper PMC3724861
